Screening data deposited in PubChem BioAssay by National Center for Advancing Translational Sciences (NCATS).
DT40 TDP1 CPT: growth inhibition of DT40 Tdp1-/-;hTDP1 cells with camptothecin (screen for TDP1 inhibitors); chicken DT40 Tdp1-/-;hTDP1 cells + 20 nM CPT, ATP luminescence, 48 h; Potency, µM (titrated, usually from 46.2 µM), for the others: at the highest dose activity change, negative = growth inhibition, actives largely listed as inhibitors; hit rate 12% among 420,000; AID 686979; also: potency is read from the fitted curve at half-maximal effect; % is scaled to controls: 0 for no effect and ±100 for the full control effect; nearly all actives have a fitted effect of over 55% in size
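Chicken DT40 Tdp1-/- cells complemented with human TDP1, 400 cells/well, exposed to compounds plus 20 nM camptothecin for at least 48 h at 37 C; viability read as ATP content by CellTiter-Glo luminescence.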
TDP1 cell noCPT: qHTS for Inhibitors of human tyrosyl-DNA phosphodiesterase 1 (TDP1): qHTS in cells in absence of CPT; DT40 Tdp1-/- hTDP1 cells, no CPT, ATP luminescence, 48 h; Potency, µM (highest dose often 46.2 µM), without a hit: at the highest dose activity change, negative = growth inhibition, usual class: inhibitors; hit rate 15% among 420,000; AID 686978, 2013; also: potency is read from the fitted curve at half-maximal effect; % is scaled to controls: 0 for no effect and ±100 for the full control effect; nearly all actives have a fitted effect of over 55% in size
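Seeded 400 DT40-hTDP1 cells/well (vehicle DMSO, no 20 nM CPT); pinned compounds; ≥48 hr at 37 °C; CellTiter-Glo luminescence as viability measure.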
IL1B secr inh: inflammasome signaling inhibition, IL-1 beta readout. THP-1 LPS/ATP IL-1B secretion, AlphaLISA, 16 h; active compounds read low. activity change, % at 57.5 µM. hit rate 4.7% among 360,000; in the data active = activity change below about -50%; inconclusive = mostly about -30% to -49%; also: % is scaled to controls: 0 for no effect and ±100 for the full control effect
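Secreted IL-1B measured by AlphaLISA bead assay after 16 h compound exposure of THP-1 cells; compounds (final up to 57.5 uM) added 1 h before LPS (250 ng/mL) and ATP (1.25 mM) stimulation; lower signal means less secretion.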
ASM inhibitor: blocks human secretory acid sphingomyelinase; P17405; placental ASM, HMU-PC fluorogenic substrate, 60 min; Potency, µM (titrated, usually from 57.5 µM), for the others: top-dose activity change, negative = inhibition, usual class: inhibitors; hit rate 0.006% among 340,000; AID 504937; also: potency is read from the fitted curve at half-maximal effect
Target sequence (P17405 47-631 limits assumed): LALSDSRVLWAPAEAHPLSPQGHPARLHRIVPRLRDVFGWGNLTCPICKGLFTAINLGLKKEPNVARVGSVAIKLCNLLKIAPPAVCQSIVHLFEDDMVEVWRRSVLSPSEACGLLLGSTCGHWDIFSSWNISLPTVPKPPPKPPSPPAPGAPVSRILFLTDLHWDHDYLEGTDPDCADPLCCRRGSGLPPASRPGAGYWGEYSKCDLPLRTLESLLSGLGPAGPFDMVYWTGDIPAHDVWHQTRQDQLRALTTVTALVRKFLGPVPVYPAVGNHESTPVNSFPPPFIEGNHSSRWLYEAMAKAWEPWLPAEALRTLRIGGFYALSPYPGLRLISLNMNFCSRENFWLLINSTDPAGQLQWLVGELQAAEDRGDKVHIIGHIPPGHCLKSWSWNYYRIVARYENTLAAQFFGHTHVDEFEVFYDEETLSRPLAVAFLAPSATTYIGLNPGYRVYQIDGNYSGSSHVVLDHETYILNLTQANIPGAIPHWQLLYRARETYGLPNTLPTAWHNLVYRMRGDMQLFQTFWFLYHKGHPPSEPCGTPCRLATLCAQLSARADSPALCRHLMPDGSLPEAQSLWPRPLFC
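HMU-PC0 cleavage (9 uM final) by human placental ASM, 60 min at 37 °C following 10 min compound exposure at RT; stopped at pH 10, fluorescence Ex 386/Em 447 nm.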
TGFb inhibitor: inhibitors of TGF-b signaling; hit rate 1.2% among 410,000; Potency, µM (doses to about 46.1 µM), for inactives: at the highest dose activity, negative = inhibition, actives largely listed as inhibitors; HepG2 CAGA-GFP TGF-b/SMAD3 reporter, GFP fluorescence, 18 h; TGF-beta stimulated, 500 pg/mL final; AID 588855; also: potency is read from the fitted curve at half-maximal effect; % is scaled to controls: 0 for no effect and ±100 for the full control effect; nearly all actives have a fitted effect of over 65% in size
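Read-out: total well GFP (ex488/em500-530) summed from mean per-cell fluorescence. Cells: HEPG2 CAGA-GFP, 1% FBS DMEM, 18 h at 37 degrees C with 500 pg/mL final TGF-beta. Unstimulated wells served as the full-inhibition control; stimulated DMSO wells = 0%.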
HepG2 viability: HepG2 cytotoxicity, counter-screen for TGF-b inhibitors. HepG2 CAGA-GFP viability, ATP luminescence, 18 h. AID 588856. Potency, µM (titrated, usually from 46.1 µM), for the others: at the highest dose activity change, negative = cytotoxicity, hits mostly cytotoxic. hit rate 0.76% among 410,000; also: potency is read from the fitted curve at half-maximal effect
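CellTiter-Glo luminescence gave cytotoxicity after 18 hours at 37 degrees C. The cells were HepG2 CAGA-GFP in 1% FBS DMEM, stimulated with 500 pg/mL TGF-beta after compound addition. %Activity was normalised to no-cell wells (complete cell-killing) and DMSO (no toxicity), and curves were fitted and classified.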
Numbers without * were called inactive; i = inactive; u = inconclusive; x = no result shown. Sampled rows, rich in hits. Any-hit rate of the full collection: about 19%. Unless noted, calls follow the shape of the dose curve; as a rule, active = well fitted curve in the direction sought with a large enough effect; inconclusive = small, poorly fitted or top-dose-only effect, or another doubt; inactive = no such curve, though single readings can be large; an effect the other way counts as inactive or inconclusive.

SMILES | DT40 TDP1 CPT | TDP1 cell noCPT | IL1B secr inh | ASM inhibitor | TGFb inhibitor | HepG2 viability
Cc1ccc2c(=O)c(C(=O)c3ccc(F)cc3)cn(CC(=O)NCCc3ccccc3)c2n1 | -24.6% | -21.4% | x | x | -16.7% | 0.2%
CC(NC(=O)c1ccco1)C(c1cccs1)N1CCN(c2ccccc2F)CC1 (stereo not drawn) | u | u | -15.1 | 5.0% | u | -6.8%
CC1CCCN(C(=O)CCNS(=O)(=O)c2ccc(Br)cc2)C1 (stereo not drawn) | -23.6% | -21.5% | -13.5 | -0.8% | -9.8% | -41.2%
Cc1cccc2c(C(=O)N3CCN(C(=O)c4ccco4)CC3)cc(-c3cccc(Br)c3)nc12 | u | u | -71.2* | -5.0% | u | 16.4%
O=C(Nc1nc(-c2ccco2)cs1)c1ccccc1 | 13µM* | u | -21.5 | -5.6% | 11.5% | 1.6%
COc1ccc2ccccc2c1CNC(=O)CC1C(=O)NCCN1CC(C)(C)C (stereo not drawn) | 4.7% | 12.0% | 0.0 | 5.0% | 19.7% | 0.2%
COc1ccc(NC(=O)C(=O)NCC2CCCN2S(=O)(=O)c2cccs2)cc1 (stereo not drawn) | 2.31µM* | 2.06µM* | -6.2 | 0.1% | u | 4.6%
CCOC(=O)C1CCN(C(=O)c2ccccc2NC(=O)c2ccc(Cl)cc2)CC1 | u | 23.1µM* | 32.9 | -0.8% | 0.6% | -43.5%
CCS(=O)(=O)N1CCc2cc(C(=O)Nc3ccc(C(=O)OC)cc3)ccc21 | u | u | x | x | -15.7% | -3.7%
CC(C)Oc1ccc(C(=O)/C=C2/C(=O)Nc3ccccc32)cc1 | u | 11.6µM* | -100.3* | -11.6% | u | -71.4%
N#CCCn1c(=O)c(-c2cccs2)nc2cnc(N3CCNCC3)nc21 | u | 3.66µM* | x | x | x | x
COc1cc2ccccc2cc1C(=O)N1CCCC1 | -0.6% | 0.3% | -10.2 | 3.2% | -7.6% | 0.6%
COC(=O)c1ccc(Nc2cc(C)nc(-c3ccccc3O)n2)cc1 | u | u | -11.3 | 2.4% | 20.2% | 5.4%
O=C(Nc1cccc(Cl)c1)OCCOC(=O)Nc1cccc(Cl)c1 | u | 20.6µM* | u | -28.2% | u | -27.8%
CCc1nc2c(cnn2-c2ccc(Cl)cc2)c(=O)n1-c1ccc(OC)cc1 | u | u | u | 13.8% | u | -25.5%
Cc1ccc(NC(=O)CCN2C(=O)C3C4CCC(C4)C3C2=O)cc1Cl (stereo not drawn) | -25.2% | -5.2% | 9.3 | -0.4% | 2.0% | 1.5%
c1ccc(Cc2nnc3n2CCN(Cc2cnc(-c4ccccc4)s2)CC3)cc1 | -20.4% | -14.9% | x | x | x | x
CCOC(=O)NC(=O)/C(C=Nc1ccc(Cl)cc1)=C(\C)O | 16.8% | -11.2% | 11.1 | -0.1% | -10.9% | -32.4%
Cc1csc(N/N=C\c2cccnc2)n1 | 2.91µM* | 5.17µM* | 19.1 | 1.8% | 5.2% | -1.8%
COc1cc2nc(N3CCCN(C)CC3)nc(OC3CCN(C)CC3)c2cc1OC | u | 14.1µM* | x | x | -22.2% | -63.2%
CCC(C)NC(=O)CSc1nc2c(sc(=S)n2Cc2ccco2)c(=O)n1-c1ccccc1 (stereo not drawn) | -20.8% | u | 1.8 | -1.9% | u | -11.0%
CSc1cc(-c2ccncc2)nc(-c2ccc(Cl)cc2)c1 | 1.1% | -29.3% | -17.4 | -10.1% | -22.1% | -40.2%
Cc1csc(N/N=C/c2ccc(O)c([N+](=O)[O-])c2)n1 | 18.4µM* | 25.9µM* | 9.2 | -0.5% | -8.7% | -0.6%
CC1(C)CC(=O)C([C@H]2C3=C(CC(C)(C)CC3=O)Oc3ccccc32)C(=O)C1 | -3.2% | -0.4% | x | x | x | x
O=C1c2ccccc2NC(c2ccc(Cl)cc2Cl)N1O (stereo not drawn) | u | 16.4µM* | 56.6 | -3.5% | 5.6% | -10.1%
SMILES | DT40 TDP1 CPT | TDP1 cell noCPT | IL1B secr inh | ASM inhibitor | TGFb inhibitor | HepG2 viability
Cc1ccccc1N1CCN(Cc2nc(Cc3ccccc3)no2)CC1 | u | u | 4.0 | -5.2% | -14.9% | -15.9%
C[n+]1ccc(CO)cc1 | -4.0% | -12.8% | x | x | 2.1% | 4.7%
N#Cc1nc(-c2ccc(OCc3ccccc3Cl)cc2)oc1N1CCC(C(N)=O)CC1 | -4.5% | -29.0% | x | x | 9.3% | -1.8%
CCN(CC(=O)Nc1ccc(NC(C)=O)cc1)C(=O)/C=C/c1c(C)nn(-c2ccc(F)cc2)c1C | -0.8% | -4.7% | i | -0.3% | 1.7% | 5.4%
Cc1ccc(Cn2nnc3c(=O)n(Cc4cccc(C)c4)cnc32)cc1 | -8.7% | u | -10.5 | -4.5% | -14.8% | -22.7%
COc1ccccc1-c1cccc(-c2nc(C(=O)N3CCCCC3)cc3c2[C@H](CCO)N(S(=O)C(C)(C)C)C3)c1 (stereo partly drawn) | 20.6µM* | 18.4µM* | -8.7 | x | -9.3% | 4.6%
FC(F)(F)Oc1ccc(NC(=S)Nc2ccccc2N2CCOCC2)cc1 | u | 16.4µM* | 20.9 | -1.1% | -6.4% | -7.6%
COc1ccc(S(=O)(=O)N(CC(=O)NCc2ccncc2)Cc2ccccc2)cc1 | u | 11.6µM* | 10.6 | 6.8% | 10.2% | 9.5%
O=C(NCc1ccco1)c1ccc2c(=O)n(Cc3ccco3)c(SCC(=O)N3CCCC3)nc2c1 | 25.9µM* | u | -13.4 | 5.5% | -12.9% | -27.9%
Cc1ccc2c(c1)sc[n+]2Cc1ccccc1 | 13µM* | 13µM* | 12.6 | -2.5% | -11.0% | -36.5%
CCCCN(CC)C(=O)CSc1nc2n[nH]c(C)c2c(=N)n1-c1cccc(Cl)c1 | 11.6µM* | 10.3µM* | x | x | u | -40.8%
S=C(N/N=C/c1cccs1)NC1CC2CCC1C2 (stereo not drawn) | -27.5% | u | x | -9.3% | -25.4% | -14.8%
COc1cc(OC)c(C(=O)C=Cc2ccc(OC)c(OC)c2)c(OC)c1 | u | u | -101.0* | -2.4% | -4.5% | -39.8%
O=S(=O)(c1ccc(Cl)c(C(F)(F)F)c1)N1CCN(CC(O)COCC2CCCO2)CC1 (stereo not drawn) | 20.6µM* | 18.4µM* | -2.2 | 0.1% | 0.0% | 3.0%
Cc1cccc(NC(=O)COC(=O)c2ccccc2-c2nc3ccccc3s2)c1C | u | u | 0.0 | -2.4% | u | -26.0%
CCCOc1ccc(C(=O)NCC(C)(C)N2CCOCC2)cc1 | 0.9% | -18.8% | 12.0 | -2.1% | 6.3% | 7.1%
